High-throughput results as filed in PubChem BioAssay.
A selection: hits, their analogues and other compounds. The true share with any hit is near 3%.
GDH-TPI counter-1 – counter-screen for M. tuberculosis FBA inhibitors: GDH-TPI coupled enzymes; inhibition, % at 4.8 µM; 360,000 tested, 1.2% active; GDH-TPI coupled enzyme counterscreen, NADH absorbance; in the data active = inhibition above about 30%
FadD28 FP inh – blocks FadD28 binding to the bisubstrate probe; fluorescence polarization; inhibition, % at 12.5 µM; 360,000 tested, 0.22% active; AID 588549; in the data active = inhibition above about 8.5%, passing the limit was not always enough
Rv3671c inh – Rv3671c (M. tuberculosis) protease inhibition; inhibition, % at 5.96 µM; 320,000 tested, 0.048% active; P9WHR9; AID 2606; in the data active = inhibition above about 38%;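 note: extracellular domain of Rv3671c used as enzyme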
Target sequence (P9WHR9 whole entry, looked up, the tested form may be a part): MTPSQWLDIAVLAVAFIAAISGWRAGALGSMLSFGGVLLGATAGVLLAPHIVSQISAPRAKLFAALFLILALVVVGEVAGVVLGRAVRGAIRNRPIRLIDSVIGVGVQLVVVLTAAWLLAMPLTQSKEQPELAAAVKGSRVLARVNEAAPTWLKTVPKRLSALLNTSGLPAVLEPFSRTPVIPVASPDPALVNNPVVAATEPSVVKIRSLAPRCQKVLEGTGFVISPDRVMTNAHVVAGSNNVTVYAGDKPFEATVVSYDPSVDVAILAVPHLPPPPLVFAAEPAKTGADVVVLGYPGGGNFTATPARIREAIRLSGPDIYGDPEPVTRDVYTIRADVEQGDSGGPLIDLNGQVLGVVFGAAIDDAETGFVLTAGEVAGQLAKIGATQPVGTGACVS
Mtb FBA inh – Mtb fructose-bisphosphate aldolase inhibition. P9WQA3. purified M. tuberculosis FBA, fluorescence read-out. inhibition, % at 1 µM. 360,000 tested, 2.3% active
Target sequence (P9WQA3 whole entry, looked up): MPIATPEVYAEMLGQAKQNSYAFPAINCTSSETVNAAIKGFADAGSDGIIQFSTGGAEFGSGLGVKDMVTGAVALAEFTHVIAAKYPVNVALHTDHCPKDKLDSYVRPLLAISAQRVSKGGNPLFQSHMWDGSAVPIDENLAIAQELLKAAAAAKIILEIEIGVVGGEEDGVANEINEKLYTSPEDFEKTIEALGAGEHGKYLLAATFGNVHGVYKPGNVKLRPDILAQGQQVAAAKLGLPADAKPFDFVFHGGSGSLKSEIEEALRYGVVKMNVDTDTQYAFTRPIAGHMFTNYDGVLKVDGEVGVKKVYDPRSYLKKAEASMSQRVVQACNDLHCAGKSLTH
BioA inh – inhibitors of Mycobacterium tuberculosis BioA enzyme; AID 602481; inhibition, % at 9.99 µM; purified M. tuberculosis BioA enzyme, plate reader; 360,000 tested, 0.096% active; in the data active = inhibition above about 40%
Mtb FBA inh conf – Mtb FBA inhibition, confirmed; inhibition, % at 1 µM; 5,600 tested, 78% active; shares compounds with Mtb FBA inh; purified M. tuberculosis FBA, fluorescence read-out; AID 651616
GDH-TPI counter-2 – GDH-TPI inhibition counter-screen for FBA inhibitors | shares compounds with Mtb FBA inh | inhibition, % at 1 µM | 5,600 tested, 81% active | GDH-TPI coupled enzyme counterscreen, fluorescence; in the data active = inhibition above about 10%
Each line names hits and unclear results; the compound was inactive in the other large screens (follow-up assays come after a bar, where shown). Cut-off read from the data, not from the text of the source, unless noted: active = inhibition above about 27%; inactive = the rest.

COC(=O)N/N=C/c1cccs1	none (no result: BioA inh)
Cc1c(C)c2ccc(OC(C)C(=O)NCc3ccccn3)cc2oc1=O (stereo unspecified)	Mtb FBA inh 87 | Mtb FBA inh conf 155 | GDH-TPI counter-2 121
COc1ccc(CCNC(=O)c2ccc3c(c2)N(Cc2ccc(C)cc2)CCS3)cc1OC	Mtb FBA inh 54 | Mtb FBA inh conf 64 | GDH-TPI counter-2 51
CNC[C@H]1Oc2ccc(NC(=O)CCCN(C)C)cc2C(=O)N([C@@H](C)CO)C[C@H]1C	none (no result: GDH-TPI counter-1, FadD28 FP inh, Rv3671c inh, Mtb FBA inh)
Cc1ccc(S(=O)(=O)NN2C(=O)c3ccccc3NC2(C)C)cc1	Mtb FBA inh 36 (no result: BioA inh) | Mtb FBA inh conf active | GDH-TPI counter-2 active
O=C(NC1=NCCS1)c1cc(-c2cccs2)nc2ccccc12	Mtb FBA inh 44 (no result: BioA inh) | Mtb FBA inh conf 87 | GDH-TPI counter-2 63
COc1ccc(S(=O)(=O)Nc2ccc3c(c2)C(=O)N([C@H](C)CO)C[C@@H](C)[C@@H](CN(C)Cc2ccccc2)OCCCC[C@@H](C)O3)cc1	none (no result: GDH-TPI counter-1, FadD28 FP inh, Rv3671c inh, Mtb FBA inh)
COC(=O)[C@H]1[C@H](CO)[C@H]2Cn3c(ccc(-c4ccccc4F)c3=O)[C@H]2N1CC1CCOCC1	none (no result: GDH-TPI counter-1, FadD28 FP inh, Rv3671c inh, Mtb FBA inh)
CCC(=O)NCCNc1nc2cc(C)c(C)cc2cc1C#N	Mtb FBA inh 53 | Mtb FBA inh conf inactive | GDH-TPI counter-2 inactive
Cc1nc(C(=O)Nc2ccccc2Cl)cc2c1[nH]c1ccccc12	none
COc1ccc(C(=O)NCCS(=O)(=O)N2CCN(Cc3ccccc3)CC2)cc1	none
CCN(CC)c1cc(C)c2cc(NC(=O)CNC(C)=O)ccc2n1	Mtb FBA inh 49.3 | Mtb FBA inh conf 101.2 | GDH-TPI counter-2 110.1
C[C@@H]1CN([C@@H](C)CO)C(=O)Cc2cc(NS(C)(=O)=O)ccc2O[C@@H]1CN(C)S(=O)(=O)c1ccc(Cl)cc1	none (no result: GDH-TPI counter-1, FadD28 FP inh, Rv3671c inh, Mtb FBA inh)
NNC(=O)Cn1c(-c2ccccn2)nc2ccccc21	none
O=C1NC(c2cccc(OCc3ccccc3)c2)Nc2ccccc21 (stereo unspecified)	Mtb FBA inh 41.8 (no result: Rv3671c inh, BioA inh) | Mtb FBA inh conf 168.2 | GDH-TPI counter-2 134.4
Cc1cc(C)n2nc(N)nc2n1	none (no result: Rv3671c inh)
COc1ccc(CN(C)C[C@H]2Oc3ccc(NC(=O)Cn4cnnn4)cc3C(=O)N([C@H](C)CO)C[C@H]2C)cc1	none (no result: GDH-TPI counter-1, FadD28 FP inh, Rv3671c inh, Mtb FBA inh)
O=c1cc(-c2ccccc2)oc2ccc(Cl)cc12	none (no result: Rv3671c inh, BioA inh)
CC(Oc1ccc2c3c(c(=O)oc2c1)CCCC3)C(=O)NCc1ccccn1 (stereo unspecified)	Mtb FBA inh 79 | Mtb FBA inh conf 31 | GDH-TPI counter-2 16
O=P(c1ccccc1)(c1ccccc1)c1nc(-c2ccccc2)oc1N1CCOCC1	none
CCOc1cc(/C=C2/NC(=O)N(CC(=O)Nc3cccc(C)c3)C2=O)ccc1OC	none
C[C@@H]1CCCCO[C@@H](CN(C)C(=O)Nc2ccc3c(c2)OCO3)[C@@H](C)CN([C@H](C)CO)C(=O)c2cc(NC(=O)CCCN(C)C)ccc2O1	none (no result: GDH-TPI counter-1, FadD28 FP inh, Rv3671c inh, Mtb FBA inh)
CS(=O)(=O)NN1C(=O)c2ccccc2NC12CCCC2	Mtb FBA inh 35 (no result: BioA inh) | Mtb FBA inh conf 131 | GDH-TPI counter-2 107
CCOC(=O)c1c(-c2cccs2)csc1NC(C)=O	none (no result: BioA inh)
CC(C)(C)c1ccc(OCC(=O)NCc2ccco2)cc1	none
COc1cccc(-c2cc3nc(-c4ccccc4)cc(N4CCCC(O)C4)n3n2)c1 (stereo unspecified)	Mtb FBA inh 102 (no result: BioA inh) | Mtb FBA inh conf 199 | GDH-TPI counter-2 141
COC(=O)C1=CN(Cc2ccc(OC)c(OC)c2)C=C(C(=O)OC)C1c1cccc(O)c1	Mtb FBA inh 110.5 | Mtb FBA inh conf 109.4 | GDH-TPI counter-2 81.7
CCOc1ccccc1NC(=O)CCC(=O)Nc1ccc2nc(N3CCN(C)CC3)cc(C)c2c1	Mtb FBA inh 31 (no result: BioA inh) | Mtb FBA inh conf 130 | GDH-TPI counter-2 122
COc1cc(/C=C/C(=O)Nc2ccncc2)cc(OC)c1OC	Mtb FBA inh 38 (no result: BioA inh) | Mtb FBA inh conf 74 | GDH-TPI counter-2 66
Cc1ccc(-c2cc(C(=O)NCCCN3CCOCC3)c3ccccc3n2)cc1C	Mtb FBA inh 66.3 | Mtb FBA inh conf 70.2 | GDH-TPI counter-2 70.1
COc1cc2cc(C(=O)O)n(C)c2c(OC)c1OC	Mtb FBA inh 59 | Mtb FBA inh conf 68 | GDH-TPI counter-2 61
Cc1ccc(-c2cn3c(=O)cc(C)[nH]c3n2)cc1	Mtb FBA inh 53 | Mtb FBA inh conf 55 | GDH-TPI counter-2 75
COCCNC(=O)C[C@@H]1CC[C@H]2[C@@H](COC[C@H](O)CN2C(=O)Nc2ccccc2OC)O1	none (no result: GDH-TPI counter-1, FadD28 FP inh, Rv3671c inh, Mtb FBA inh)
COc1cc2ccccc2cc1C(=O)OCC(=O)c1c(N)n(C)c(=O)n(C)c1=O	Mtb FBA inh 28 | Mtb FBA inh conf 178 | GDH-TPI counter-2 142
Cc1cccc2cc(C#N)c(NCCNC(=O)COc3ccccc3)nc12	Mtb FBA inh 39.9 (no result: BioA inh) | Mtb FBA inh conf 102.4 | GDH-TPI counter-2 88.8
COc1ccc2cc(C(N)=O)c(=Nc3ccc(C)cc3)oc2c1	Mtb FBA inh 34.8 (no result: BioA inh) | GDH-TPI counter-2 active
Cn1cc(C2NC(=O)c3ccccc3N2)c2ccccc21 (stereo unspecified)	none (no result: Rv3671c inh, BioA inh)
COc1ccc2oc(=Nc3cccc(F)c3)c(C(N)=O)cc2c1	Mtb FBA inh 38.6 (no result: BioA inh) | Mtb FBA inh conf inactive | GDH-TPI counter-2 inactive
Cc1ccc(NC(=O)CCCCCN2C(=O)[C@@H]3Cc4ccccc4CN3C2=O)cc1	Mtb FBA inh 53.3 | Mtb FBA inh conf inactive | GDH-TPI counter-2 inactive
C#CCOc1ccc(C2C3=C(CC(C)(C)CC3=O)N(CC(=O)O)C3=C2C(=O)CC(C)(C)C3)cc1	Mtb FBA inh 92 | Mtb FBA inh conf inactive | GDH-TPI counter-2 inactive
CCCCN(C)C(=O)CCC(=O)Nc1ccc2nc(N3CCN(C)CC3)cc(C)c2c1	Mtb FBA inh 28 | Mtb FBA inh conf 61 | GDH-TPI counter-2 57
CO[C@H]1CC[C@@H]2CCOc3c(C#N)cccc3C(=O)N(C)C[C@H](C)C(=O)N(C)C[C@@H]1O2	none (no result: GDH-TPI counter-1, FadD28 FP inh, Rv3671c inh, Mtb FBA inh)
CN(C)S(=O)(=O)c1cccc(NC(=O)c2cc3c(=O)n4ccccc4nc3s2)c1	none (no result: BioA inh)
CNC(=O)c1cc2cc(OC)ccc2n1CCN(C)C	Mtb FBA inh 29 | Mtb FBA inh conf 110 | GDH-TPI counter-2 74
CO[C@@H]1CN(C)C(=O)c2cc(NS(=O)(=O)CC(F)(F)F)ccc2OC[C@@H](C)N(Cc2ccccn2)C[C@@H]1C	none (no result: GDH-TPI counter-1, FadD28 FP inh, Rv3671c inh, Mtb FBA inh)
O=C(NC1CCCC1)c1ccc2c(c1)N(Cc1ccc(F)cc1)CCS2	Mtb FBA inh 71.7 | Mtb FBA inh conf inactive | GDH-TPI counter-2 inactive
C[C@@H]1CN([C@H](C)CO)C(=O)c2cc(NS(C)(=O)=O)ccc2O[C@H]1CN(C)Cc1ccc(C(F)(F)F)cc1	none (no result: GDH-TPI counter-1, FadD28 FP inh, Rv3671c inh, Mtb FBA inh)
C/C=C/c1ccc2c(c1)O[C@H](CN(C)C(=O)C1CCOCC1)[C@@H](C)CN([C@@H](C)CO)S2(=O)=O	none (no result: GDH-TPI counter-1, FadD28 FP inh, Rv3671c inh, Mtb FBA inh)
